Bioassay records: PubChem BioAssay, several laboratories
NTR1 ag: agonists of human NTR1, primary screen, imaging, U2OS cells, beta-arrestin-GFP, high content. actives 0.17% (n = 330,000). NTR1-U2OS beta-arrestin-GFP spot imaging, agonist mode. Neurotensin receptor type 1 (Homo sapiens), P30989. activation, % at 20 µM;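 active = activation at or above 40% of the spot to cytoplasm intensity ratio, with at least 20 cells analyzed; inconclusive = wells under 20 cells, flagged as cytotoxic or low count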;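 also: 0% = DMSO without peptide and 100% = 100 nM NTR1 peptide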
Mdm2-MdmX inh: inhibitors of human Mdm2-MdmX association, primary screen, cell-based, luminescence, split luciferase, SaOS-2, uHTS; Protein Mdm4 (Homo sapiens) + E3 ubiquitin-protein ligase Mdm2 (Homo sapiens), …; SaOS-2 split-luciferase Mdm2/MdmX complementation; inhibition, % at 8 µM; actives 3% (n = 330,000);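 active = inhibition of at least 50% at 8 µM in the primary screen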
Target sequence (O15151 whole entry, looked up): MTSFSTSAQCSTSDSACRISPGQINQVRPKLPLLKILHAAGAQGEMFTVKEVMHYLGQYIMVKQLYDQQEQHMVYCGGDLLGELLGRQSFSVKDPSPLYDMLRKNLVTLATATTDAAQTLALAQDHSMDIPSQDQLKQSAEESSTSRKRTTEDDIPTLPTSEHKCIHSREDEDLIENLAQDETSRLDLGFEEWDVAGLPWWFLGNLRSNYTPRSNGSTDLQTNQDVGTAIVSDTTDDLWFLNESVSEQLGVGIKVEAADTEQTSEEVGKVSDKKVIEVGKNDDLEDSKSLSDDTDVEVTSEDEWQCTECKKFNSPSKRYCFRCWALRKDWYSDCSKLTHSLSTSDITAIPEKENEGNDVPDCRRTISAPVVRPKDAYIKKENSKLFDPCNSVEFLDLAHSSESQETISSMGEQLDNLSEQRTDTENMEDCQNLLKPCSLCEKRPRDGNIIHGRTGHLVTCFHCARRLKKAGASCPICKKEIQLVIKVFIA
Target sequence (Q00987 whole entry, looked up): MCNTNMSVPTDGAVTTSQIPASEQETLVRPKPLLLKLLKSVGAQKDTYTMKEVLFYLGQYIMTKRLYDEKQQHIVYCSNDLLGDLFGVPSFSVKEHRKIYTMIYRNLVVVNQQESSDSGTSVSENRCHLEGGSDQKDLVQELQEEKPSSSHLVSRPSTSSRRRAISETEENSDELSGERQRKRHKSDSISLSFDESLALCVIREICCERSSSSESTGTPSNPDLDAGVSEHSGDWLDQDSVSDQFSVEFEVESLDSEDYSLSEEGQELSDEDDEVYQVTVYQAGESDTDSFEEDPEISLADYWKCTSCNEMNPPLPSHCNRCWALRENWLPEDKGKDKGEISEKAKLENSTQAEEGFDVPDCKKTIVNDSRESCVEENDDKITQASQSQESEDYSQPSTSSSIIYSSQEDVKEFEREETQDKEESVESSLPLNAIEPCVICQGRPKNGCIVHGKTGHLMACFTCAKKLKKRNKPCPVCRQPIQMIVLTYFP
Bfl-1 A1 inh: caspase 3/7 activation in MEF A1-2A-BIM cells, primary screen, A1 inhibitor project, cell-based, luminescence, HTS | actives 0.066% (n = 330,000) | Caspase-Glo 3/7 luminescence, 3 h; percent of clofoctol response, vehicle zero | AID 2462, 2010 | caspase activation, % (no concentration beside the values);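 active = over half of replicate activation scores above 10%, or exactly half above 10 with the replicate mean above 10; inconclusive = replicate mean below 10 yet half the replicates above 10; inactive = over half of replicates below 10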
Jurkat NFkB inh: inhibitors of induced NF-kB luciferase reporter, primary screen, TCR NF-kB activation inhibitor project, cell-based, luminescence, uHTS. Jurkat, PMA/ionomycin-induced NF-kB luciferase reporter. inhibition, % at 4 µM. actives 0.53% (n = 330,000). AID 435003, 2010; in the data active = inhibition above about 50%
Beta cell apopt: inhibitors of cytokine-induced beta cell apoptosis, primary screen, luminescence; actives 0.8% (n = 300,000); protection from apoptosis, % (test concentration not listed); AID 435005, 2010; INS-1E cytokine-induced death, ATP luminescence, 48 h; percent of positive-control rescue, neutral wells zero;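 active = Every replicate reaches about 75%, or at least half do and their mean reaches it too, limit read from the data; inconclusive = At least half of replicates reach the limit but their mean does not; inactive = Under half of replicates reach the limit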;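 also: 0% = cytokine-treated negative control wells and 100% = positive control rescue; higher means more ATP so stronger rescue from cytokine killing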
697 NFkB inh: inhibitors of PMA/ionomycin-induced NF-kB reporter, 697 cells, primary screen, B-cell NF-kB inhibitor project, cell-based, luminescence, uHTS; 697 B-cell NF-kB luciferase reporter, 16 h; inhibition, % at 4 µM; actives 0.33% (n = 330,000); in the data active = inhibition above about 35%
Mdm2 MdmX conf: Mdm2-MdmX complex disruptors, retested hits, confirmation, luminescence, single concentration; inhibition, % at 8 µM; shares compounds with Mdm2-MdmX inh; Mdm2-MdmX binding, luminescent assay; actives 55% (n = 10,000); in the data active = inhibition above about 40%
FLuc counter: full-length luciferase signal inhibition, confirmation, counter-screen for Mdm2/MdmX interaction inhibitor project, cell-based, single concentration, SaOS-2; shares compounds with Mdm2-MdmX inh; SaOS-2 full-length luciferase counterscreen, luminescence; inhibition, % at 8 µM; actives 77% (n = 6,200); AID 504607, 2011;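 active = mean inhibition at 8 µM reaching about 37%, which flags the compound as non-specific, limit read from the data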;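 also: p53-null SaOS-2 cells with luciferase driven by a doxycycline-inducible promoter; compound on cells about two nights before reading with doxycycline added after day one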
Starred values were filed as active, the others as inactive; u = inconclusive; x = no result shown. Hits are enriched below; roughly 3.8% of the tested compounds scored in any of these assays.

SMILES	NTR1 ag	Mdm2-MdmX inh	Bfl-1 A1 inh	Jurkat NFkB inh	Beta cell apopt	697 NFkB inh	Mdm2 MdmX conf	FLuc counter
Cc1ccc(-n2c(SCC(=O)N/N=C/c3c(C)nn(-c4ccccc4)c3C)nc3ccccc3c2=O)cc1	6	66*	0	17	22	24	47*	68*
Oc1c(CN2CCCCC2)cc(COCc2ccccc2)c2cccnc12	3	52*	0	8	39	-33	49*	44*
Cc1ccc(C(=O)O/N=C(\N)c2ccccn2)cc1	1	91*	-7	-77	-1	-161	89*	34
COc1cc(C(=O)NC(=S)Nc2ccc3[nH]c(=O)[nH]c3c2)cc(OC)c1OC	0	19	1	6	-5	8	x	x
COc1ccc(-c2cc3c(=O)n(CC(=O)NCc4ccccc4OC)ncn3n2)cc1	2	45	0	-20	0	1	x	x
Cc1nc(-c2cccnc2)sc1C(=O)N/N=C/c1ccccc1Cl	1	70*	0	-10	10	-64	18	x
O=C(NCc1ccccc1OC(F)(F)F)C1CCC(=O)N(CCc2ccccn2)C1 (centres undefined)	0	5	2	7	-5	7	x	x
CCCC(=O)NC(c1ccc(N(C)C)cc1)c1c(O)ccc2ccccc12 (centres undefined)	1	5	0	11	-6	4	x	x
O=C(NCCc1ccccc1)C(=O)c1cn(CC(=O)N2CCCC2)c2ccccc12	-1	9	0	-5	-6	3	x	x
CC(=O)c1c(C)[nH]c(C(=O)Nc2nc(-c3ccc(Cl)cc3)cs2)c1C	26	31	1	3	19	-5	x	x
CC(C)C(=O)Nc1ccc(NC(=O)c2ccc(COc3ccccc3)cc2)cc1	-1	72*	0	-11	3	-20	23	90*
C=CCC[C@@H](Cc1ccc(F)cc1)C(=O)OC[C@H](Cc1c[nH]c2ccccc12)NC(=O)[C@H](CC=C)CC(=O)N(CCO)Cc1ccccc1	14	88*	x	-16	x	-20	22	74*
Nc1nc(N)nc(-c2cc(O)ccc2O)n1	0	88*	1	36	-13	10	95*	55*
CC(=O)Nc1ccc(NC(=O)CSc2nc(N)c(NC(=O)c3ccco3)c(=O)[nH]2)cc1	1	21	-1	-2	6	2	x	x
C=CCN(CC=C)S(=O)(=O)c1ccc2nc(NC(=O)C(C)C)sc2c1	3	59*	1	27	22	-46	60*	52*
O=C(O)Cc1ccc(NC(=O)Nc2ccc3c(c2)OCO3)cc1	0	-5	-1	-22	-7	-16	x	x
CN(C)Cc1c(O)ccc2c1O/C(=C\C=C\c1ccccc1)C2=O	8	101*	1	6	-27	-20	72*	21
CC(NC(=O)c1ccc(S(=O)(=O)Nc2ccccc2Cl)cc1)c1ccncc1 (centres undefined)	7	14	1	5	-3	2	x	x
COc1ccc(CCNC(=O)c2cc3c(=O)n4ccccc4nc3n(CCN3CCOCC3)c2=N)cc1	1	-9	-1	41	64	-28	x	x
NS(=O)(=O)c1ccc(N/N=C/c2cn(-c3ccccc3)nc2-c2cccs2)c([N+](=O)[O-])c1	22	96*	0	-26	108*	-7	15	x
CCC(C)c1ccc2oc(-c3ccc(NC(=O)Cn4cnc5c(=O)n(C)c(=O)n(C)c54)cc3)nc2c1 (centres undefined)	0	50*	-1	-41	13	-43	61*	147*
COc1ccc(-c2nnn(CC(=O)N(Cc3ccc(F)cc3)C(C(=O)NC3CCCC3)c3ccc(F)cc3)n2)cc1 (centres undefined)	0	75*	0	17	15	19	19	x
Oc1c(Br)cc(/C=N/Nc2ccc(Cl)nn2)cc1Br	0	-32	0	-25	3	14	x	x
CC(C)NC(=O)c1c(O)c2ccccc2[nH]c1=O	-1	84*	-1	0	0	11	83*	46*
CN(CC(=O)Nc1ccc(F)cc1)C(=O)CN1C(=O)NC2(CCCC2)C1=O	-1	2	x	-11	x	1	x	x
SMILES	NTR1 ag	Mdm2-MdmX inh	Bfl-1 A1 inh	Jurkat NFkB inh	Beta cell apopt	697 NFkB inh	Mdm2 MdmX conf	FLuc counter
COc1ccc(C2=Nn3c(nnc3-c3ccncc3)SC2)cc1	10	52*	0	8	-2	-10	55*	22
C=CC[C@@H](CC(=O)N(CCO)Cc1ccccc1)C(=O)N[C@H](C)COC(=O)[C@@H](CC=C)Cc1ccc(F)cc1	3	20	1	17	2	13	x	x
Cc1ccc(/C(N)=N/OC(=O)Oc2ccccc2)cc1	-4	8	1	-8	7	13	x	x
COc1ccccc1/C=C/C(=O)OCC(=O)Nc1ccc(Cl)cn1	-2	55*	2	5	1	-11	51*	60*
N#Cc1nc(-c2ccc(OCc3ccc(Cl)cc3)cc2)oc1N1CCOCC1	1	55*	0	-12	14	19	22	x
Cc1ncoc1C(=O)N1CCCC(N2CCN(c3cccc(C(F)(F)F)c3)CC2)C1 (centres undefined)	-1	12	0	7	0	13	x	x
CCCCn1c(N)c(N(CCOC)C(=O)CCCc2cccs2)c(=O)[nH]c1=O	0	4	2	1	-5	5	x	x
O=C1OCCC1(c1ccccc1)c1ccccc1	0	11	x	-1	x	-3	x	x
COc1ccccc1NC(=O)CCN1C(=O)/C(=C\c2cc(OC)c(OC)c(OC)c2)SC1=S	0	52*	-2	13	-1	-19	-2	x
CSC1=NC(C)(C)C=C(/C=C/c2ccc(Cl)cc2)N1	8	54*	1	2	-3	2	10	x
CCCN1CCN(C(=S)Nc2ccc3nc(N4CCN(CC)CC4)cc(C)c3c2)CC1	1	50*	1	-12	-8	-25	43*	46*
COc1ccc(NC(=O)C2CCCN(S(=O)(=O)c3ccc(Cl)cc3)C2)cc1OC (centres undefined)	1	0	-1	-2	0	-18	x	x
COc1ccc2c(c1)OC[C@H]1[C@H]2N2C(=O)c3ccccc3NC(=O)[C@@]2(C)[C@H]1c1ccccc1	2	50*	2	9	4	6	36	54*
CC(=O)CC1OC(=O)C(Br)=C1NCc1ccccc1 (centres undefined)	-2	67*	-1	39	-5	-33	48*	5
